Experimental data as given in PubChem BioAssay (NCI).
This is part of a sample that, as a whole, favours compounds with a hit. Of some 79,000 tested, about 15% had one in any assay. Rule as the data show it: active = growth inhibition above about 70%; inactive = the rest.

Tests used:
[1] = NCI Yeast Anticancer Drug Screen. Data for the rad50 strain (AID 155);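 also: 0% = growth of vehicle-only cultures of the same strain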; settings: S. cerevisiae rad50 strain growth inhibition; at 50.0 µM; hits give high values
Summary of the method: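 Growth of the mutant yeast was measured after compound exposure and referenced to vehicle-treated cultures.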

[2] = NCI Yeast Anticancer Drug Screen. Data for the mec2-1 strain (AID 157); settings: S. cerevisiae mec2-1 strain, at 50.0 µM, hits give high values
Summary of the method: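 mec2-1 yeast strain, carrying an alteration in DNA damage repair or cell cycle control, was exposed to compounds; growth inhibition was measured relative to vehicle-treated controls.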

[3] = NCI Yeast Anticancer Drug Screen. Data for the bub3 strain (AID 167); settings: S. cerevisiae bub3 mutant strain, at 50.0 µM, hits give high values
Summary of the method: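 Whole-cell yeast assay. The mutant strain was incubated with compounds, and growth inhibition was determined by comparison with vehicle-treated cells.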

[4] = NCI Yeast Anticancer Drug Screen. Data for the mlh1 rad18 strain (AID 175); settings: S. cerevisiae mlh1 rad18 strain growth inhibition; at 50.0 µM; hits give high values
Summary of the method: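 Growth inhibition of the yeast strain was measured after compound exposure and expressed relative to vehicle-treated controls. The strain carries defined defects in DNA damage repair.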

[5] = NCI Yeast Anticancer Drug Screen. Data for the cln2 rad14 strain (AID 165);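 also: 0% = growth equal to vehicle treated cultures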; settings: S. cerevisiae cln2 rad14 strain, at 50.0 µM, hits give high values
Summary of the method: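 Yeast carrying cln2 and rad14 alterations (cell cycle control and DNA damage repair) were exposed to compounds. Growth inhibition was measured against vehicle-treated controls.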

Measured: growth inhibition

O=C(O)CCNC(=O)c1ccccc1
inactive: [1] -6.2% | [2] -7.4% | [3] 7.95% | [4] -12.8%

COC(=O)c1cnn2c1n[n+]([O-])c1ccccc12
inactive: [1] -36.3% | [2] -36% | [5] 15.9% | [3] -37% | [4] -8%

OCC1OC(Nc2ccccc2O)C(O)C(O)C1O (stereo not given)
inactive: [1] 41.5% | [2] 15.6% | [4] 25.7%

CCCCOc1cc(C(=O)NCCN(CC)CC)c2ccccc2n1
inactive: [1] -2.1% | [2] -9.6% | [4] 1.9%

Oc1ccccc1C=NCC1CCC(CN=Cc2ccccc2O)CC1 (stereo not given)
inactive: [1] 8.85% | [2] 13.1% | [4] 21%

O=C(OCC1OC(Oc2ccccc2CO)C(O)C(O)C1O)c1ccccc1 (stereo not given)
inactive: [1] -2.1% | [2] 1.45% | [4] 0.45%

O=C(CC(CC(=O)c1ccccc1)c1ccco1)c1ccccc1
inactive: [1] 2.6% | [2] -17.2% | [4] -8.65%

N#C/C(=C/c1ccccc1Cl)C(N)=O
inactive: [1] -12.2% | [2] -7.05% | [4] 6.15%

COc1cc(OC)cc(C(=O)Cl)c1
inactive: [1] -24.4% | [2] -40% | [4] -16.1%

CCOC(=O)c1sc(N)nc1-c1ccccc1
inactive: [1] 10.7% | [2] 4% | [4] 24.6%

O=S(=O)(O)c1cccc2cccc(Cl)c12
inactive: [1] 9.7% | [2] -7.4% | [4] 10.9%

CCOc1ccc(Br)cc1/C=C1\N=C(c2ccccc2)OC1=O
inactive: [1] -2.25% | [2] -12.2% | [4] 1.7%

COC(=O)CCNCc1ccccc1
inactive: [1] -7.25% | [2] -41.6% | [4] 10.4%

Clc1cccc(Cl)c1Br
inactive: [1] 7.45% | [2] -26.2% | [4] 16.9%

COc1ccc(C(CCl)(CCl)c2ccc(OC)c(N)c2)cc1N
inactive: [1] 12.3% | [2] 14% | [4] 28.6%

CCOC(=O)C(CNc1ccccc1)C(=O)OCC
inactive: [1] -25.4% | [2] -3.05% | [4] -11.7%

O=[N+]([O-])c1cc([N+](=O)[O-])c2nc3ccccn3c2c1
inactive: [1] -1.85% | [2] -43.9% | [4] -11.7%

COc1ccc(N=c2ssc(SC)c2-c2ccccc2)cc1
inactive: [1] 15.4% | [2] -11.4% | [4] -0.8%

Cc1c(Cl)cccc1N1C(=O)CC(Sc2ccccc2N)C1=O (stereo not given)
inactive: [1] 1.05% | [2] -13.9% | [4] 3%
